Test results as given in PubChem BioAssay (NCI).
This is part of a sample that, as a whole, favours compounds with a hit. Of some 83,000 tested, about 20% had one in any assay.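 Treatment: one concentration, 48 hours, 96-well format. Scoring: percent growth, with anything below 10 considered active.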 Calls of active or inactive are those of the source.

Experiments:
Assay in all cases: NCI-60 one-dose screen, 48 h (100 = growth as untreated, 0 = no growth, -100 = all killed)
Conditions in all cases: 10 µM unless noted
NCI-H23 lung = system: NCI-H23 lung
NCI-H226 lung = system: NCI-H226 lung
NCI-H322M lung = system: NCI-H322M lung
HOP-62 NSCLC = system: HOP-62 NSCLC
NCI-H460 lung = system: NCI-H460 lung
HOP-92 NSCLC = system: HOP-92 NSCLC
NCI-H522 lung = system: NCI-H522 lung
A549/ATCC NSCLC = system: A549/ATCC NSCLC
786-0 renal = system: 786-0 renal
COLO 205 colon = system: COLO 205 colon
DU-145 prostate = system: DU-145 prostate
K-562 leukemia = system: K-562 leukemia
MALME-3M melanoma = system: MALME-3M melanoma
MDA-MB-231 breast = system: MDA-MB-231 breast
RXF 393 renal = system: RXF 393 renal
SF-268 CNS = system: SF-268 CNS
SF-295 CNS = system: SF-295 CNS
SF-539 CNS = system: SF-539 CNS
UACC-257 melanoma = system: UACC-257 melanoma
M14 melanoma = system: M14 melanoma

Measured: growth

O=C1CC(=NCC(=O)n2c(-c3ccccc3)nc3ccccc32)NN1
inactive: NCI-H23 lung 91.8% | NCI-H226 lung 90.2% | NCI-H322M lung 103% | HOP-62 NSCLC 89% | NCI-H460 lung 100% | HOP-92 NSCLC 99.5% | NCI-H522 lung 84.5% | A549/ATCC NSCLC 114% | 786-0 renal 107% | COLO 205 colon 111% | DU-145 prostate 115% | K-562 leukemia 111% | MALME-3M melanoma 111% | MDA-MB-231 breast 90.1% | RXF 393 renal 110% | SF-268 CNS 102% | SF-295 CNS 101% | SF-539 CNS 99.4% | UACC-257 melanoma 120% | M14 melanoma 104%

O=C1c2cccc3cccc(c23)C(=O)N1CCCCCN1CCN(CCCCCOc2ccc(-c3nc4ccc(N5CCOCC5)cc4[nH]3)cc2)CC1
active: RXF 393 renal -11.5%
inactive: NCI-H23 lung 98.9% | NCI-H226 lung 78.9% | NCI-H322M lung 103% | HOP-62 NSCLC 97.4% | NCI-H460 lung 27.5% | HOP-92 NSCLC 49.2% | NCI-H522 lung 73.7% | A549/ATCC NSCLC 21.3% | 786-0 renal 109% | COLO 205 colon 96.5% | DU-145 prostate 97.4% | K-562 leukemia 19.6% | MALME-3M melanoma 82.6% | MDA-MB-231 breast 108% | SF-268 CNS 136% | SF-295 CNS 16.3% | SF-539 CNS 54.4% | UACC-257 melanoma 56.3% | M14 melanoma 50.6%

O=c1cc(/C(=C2/C=CC=N2)c2ccc[nH]2)c2cc(Cl)ccc2o1
inactive: NCI-H23 lung 62.3% | NCI-H226 lung 35% | NCI-H322M lung 55.8% | HOP-62 NSCLC 50.4% | NCI-H460 lung 24.3% | HOP-92 NSCLC 66.5% | NCI-H522 lung 56.1% | A549/ATCC NSCLC 55.2% | 786-0 renal 22.4% | COLO 205 colon 87.2% | DU-145 prostate 47% | K-562 leukemia 24.8% | MALME-3M melanoma 66.6% | MDA-MB-231 breast 71% | SF-268 CNS 56.4% | SF-295 CNS 13.9% | SF-539 CNS 16.1% | UACC-257 melanoma 38.3% | M14 melanoma 35.5%
active: RXF 393 renal -29.1%

O=C(CCl)Oc1ccc(-c2ccccc2)c(Br)c1
inactive: NCI-H23 lung 100% | NCI-H226 lung 96.4% | NCI-H322M lung 105% | HOP-62 NSCLC 107% | NCI-H460 lung 104% | HOP-92 NSCLC 92% | NCI-H522 lung 107% | A549/ATCC NSCLC 106% | 786-0 renal 105% | COLO 205 colon 108% | DU-145 prostate 104% | K-562 leukemia 103% | MALME-3M melanoma 107% | MDA-MB-231 breast 109% | RXF 393 renal 106% | SF-268 CNS 104% | SF-295 CNS 107% | SF-539 CNS 99.4% | UACC-257 melanoma 106% | M14 melanoma 103%

Cc1ccc(C2=NN3C(C2)c2cc(Br)ccc2OC32CCN(Cc3ccccc3)CC2)o1 (stereo not given)
inactive: NCI-H23 lung 94.9% | NCI-H226 lung 86.9% | NCI-H322M lung 92.7% | HOP-62 NSCLC 104% | NCI-H460 lung 98% | HOP-92 NSCLC 80% | NCI-H522 lung 89.1% | A549/ATCC NSCLC 96.3% | 786-0 renal 103% | COLO 205 colon 105% | DU-145 prostate 98.8% | K-562 leukemia 85.3% | MALME-3M melanoma 103% | MDA-MB-231 breast 92.3% | RXF 393 renal 110% | SF-268 CNS 84.4% | SF-295 CNS 100% | SF-539 CNS 101% | UACC-257 melanoma 101% | M14 melanoma 106%

N#CCCN=Nc1c(O)[nH]c2ccc([N+](=O)[O-])cc12
inactive: NCI-H23 lung 94.9% | NCI-H226 lung 96% | NCI-H322M lung 98% | HOP-62 NSCLC 99.4% | NCI-H460 lung 102% | HOP-92 NSCLC 102% | NCI-H522 lung 78.8% | A549/ATCC NSCLC 114% | 786-0 renal 104% | COLO 205 colon 109% | DU-145 prostate 111% | K-562 leukemia 105% | MALME-3M melanoma 110% | MDA-MB-231 breast 90% | RXF 393 renal 106% | SF-268 CNS 94.9% | SF-295 CNS 105% | SF-539 CNS 94.9% | UACC-257 melanoma 119% | M14 melanoma 101%

Nc1ccc(S(=O)(=O)O)c2ccc(N=Nc3ccc(N=Nc4ccc(S(=O)(=O)O)cc4)c4ccccc34)c(O)c12
inactive: NCI-H23 lung 98% | NCI-H226 lung 92.1% | NCI-H322M lung 94.7% | HOP-62 NSCLC 112% | NCI-H460 lung 101% | HOP-92 NSCLC 102% | NCI-H522 lung 89.4% | A549/ATCC NSCLC 99.8% | 786-0 renal 102% | COLO 205 colon 105% | DU-145 prostate 110% | K-562 leukemia 106% | MALME-3M melanoma 97.6% | MDA-MB-231 breast 94.7% | RXF 393 renal 109% | SF-268 CNS 101% | SF-295 CNS 114% | SF-539 CNS 123% | UACC-257 melanoma 109% | M14 melanoma 99.8%
